Measured values reported in PubChem BioAssay AID1159580 (chemical genetic matrix, 2015).
The whole screen tested about 5,500 compounds, of which about 2,000 (36%) were called active. Another 18% or so got no clear call; they are omitted. Rule as the data show it: active = normalized growth mostly below about 0.91 (no sharp cut-off); inconclusive = no clear call, values can overlap the other calls; inactive = mostly above about 0.92. The list shows a part of the results.

Assay: chemical genetic growth profiling, strain panel (AID 1159580);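 also: tested at 20 µM; growth read once vehicle control cultures reached saturation at 30 °C; 1 = growth at the plate median or of vehicle wells; lower values mean less growth of the strain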
Settings: S. cerevisiae deletion strains, growth OD
[1] = locus YDL101C, strain DUN1, stronger effect = lower value
[2] = locus YHR030C, strain SLT2, stronger effect = lower value

Measured: normalized growth

CCCN(CCC)C(=S)NC(=O)c1cccc([N+](=O)[O-])c1
inactive: locus YAR019C, strain CDC15, stronger effect = lower value 0.973 | locus YBL105C, strain PKC1, stronger effect = lower value 0.956 | locus YBR135W, strain CKS1, stronger effect = lower value 0.977 | locus YBR136W, strain MEC1, stronger effect = lower value 0.966 | locus YBR160W, strain CDC28, stronger effect = lower value 0.965 | locus YDL017W, strain CDC7, stronger effect = lower value 0.969 | locus YDL028C, strain MPS1, stronger effect = lower value 0.976 | [1] 0.968 | locus YDL108W, strain KIN28, stronger effect = lower value 0.965 | locus YDL132W, strain cdc53, stronger effect = lower value 0.973 | locus YDL214C, strain PRR2, stronger effect = lower value 0.967 | locus YDR052C, strain DBF4, stronger effect = lower value 0.978 | locus YDR054C, strain cdc34, stronger effect = lower value 0.96 | locus YDR226W, strain ADK1, stronger effect = lower value 0.968 | locus YDR477W, strain SNF1, stronger effect = lower value 0.958 | locus YER123W, strain YCK3, stronger effect = lower value 0.907 | locus YER133W, strain GLC7, stronger effect = lower value 0.965 | locus YFL009W, strain cdc4, stronger effect = lower value 0.961 | locus YFL029C, strain CAK1, stronger effect = lower value 0.962 | locus YFR003C, strain YPI1, stronger effect = lower value 0.977 | locus YFR019W, strain FAB1, stronger effect = lower value 0.958 | locus YFR028C, strain CDC14, stronger effect = lower value 0.963 | locus YGR040W, strain KSS1, stronger effect = lower value 0.924 | locus YGR052W, strain FMP48, stronger effect = lower value 1.02 | locus YGR092W, strain DBF2, stronger effect = lower value 0.915 | [2] 0.94 | locus YHR079C, strain IRE1, stronger effect = lower value 0.978 | locus YHR082C, strain KSP1, stronger effect = lower value 1.02 | locus YHR205W, strain SCH9, stronger effect = lower value 0.976 | locus YIL147C, strain SLN1, stronger effect = lower value 0.97 | locus YJL095W, strain BCK1, stronger effect = lower value 0.982 | locus YJL128C, strain PBS2, stronger effect = lower value 0.952 | locus YJL157C, strain FAR1, stronger effect = lower value 0.928 | locus YJR016C, strain ILV3, stronger effect = lower value 0.968 | locus YJR066W, strain TOR1 (second series), stronger effect = lower value 0.898 | locus YJR066W, strain TOR1, stronger effect = lower value 0.992 | locus YKL048C, strain ELM1, stronger effect = lower value 0.954 | locus YKL067W, strain YNK1, stronger effect = lower value 0.96 | locus YKL101W, strain HSL1, stronger effect = lower value 0.958 | locus YKL193C, strain SDS22, stronger effect = lower value 0.968 | locus YKL203C, strain TOR2, stronger effect = lower value 0.995 | locus YLR113W, strain HOG1, stronger effect = lower value 0.932 | locus YLR133W, strain CKI1, stronger effect = lower value 0.946 | locus YLR403W, strain SFP1, stronger effect = lower value 0.907 | locus YML070W, strain DAK1, stronger effect = lower value 0.942 | locus YMR001C, strain CDC5, stronger effect = lower value 0.973 | locus YMR205C, strain PFK2 (second series), stronger effect = lower value 0.956 | locus YMR277W, strain FCP1, stronger effect = lower value 0.973 | locus YNL006W, strain LST8, stronger effect = lower value 0.977 | locus YNL020C, strain ARK1, stronger effect = lower value 0.946 | locus YNL161W, strain CBK1, stronger effect = lower value 0.959 | locus YNL183C, strain NPR1, stronger effect = lower value 0.977 | locus YNL207W, strain RIO2, stronger effect = lower value 0.971 | locus YNL222W, strain SSU72, stronger effect = lower value 0.965 | locus YNL307C, strain MCK1 (second series), stronger effect = lower value 0.94 | locus YOL078W, strain AVO1, stronger effect = lower value 0.965 | locus YOL136C, strain PFK27, stronger effect = lower value 0.929 | locus YOR061W, strain CKA2, stronger effect = lower value 0.943 | locus YOR119C, strain RIO1, stronger effect = lower value 0.996 | locus YOR231W, strain MKK1, stronger effect = lower value 0.939 | locus YOR329C, strain SCD5, stronger effect = lower value 0.963 | locus YPL031C, strain PHO85, stronger effect = lower value 0.955 | locus YPL153C, strain RAD53, stronger effect = lower value 0.925 | locus YPL204W, strain HRR25, stronger effect = lower value 0.915 | locus YPL209C, strain IPL1, stronger effect = lower value 0.961 | locus YPL256C, strain CLN2, stronger effect = lower value 0.941 | locus YPR025C, strain CCL1, stronger effect = lower value 0.973 | locus YPR106W, strain ISR1, stronger effect = lower value 0.961 | locus YPR111W, strain DBF20, stronger effect = lower value 0.964 | strain NNK1, stronger effect = lower value 0.974 | strain TSCII, stronger effect = lower value 0.962

COc1ccc(-n2c(=S)[nH]c(=O)c3cccnc32)cc1
inactive: locus YAL013W, strain DEP1, stronger effect = lower value 1 | locus YBR229C, strain ROT2, stronger effect = lower value 1.01 | [1] 1.04 | locus YDL134C, strain PPH21, stronger effect = lower value 0.996 | locus YDR150W, strain NUM1, stronger effect = lower value 0.985 | locus YEL061C, strain CIN8, stronger effect = lower value 1 | locus YGR078C, strain PAC10, stronger effect = lower value 1.04 | locus YGR229C, strain SMI1, stronger effect = lower value 0.993 | [2] 1.06 | locus YHR087W, strain rtc3, stronger effect = lower value 0.954 | locus YJL187C, strain SWE1, stronger effect = lower value 0.99 | locus YJR043C, strain POL32, stronger effect = lower value 1.04 | locus YJR075W, strain HOC1, stronger effect = lower value 0.993 | locus YLR039C, strain RIC1, stronger effect = lower value 0.999 | locus YLR058C, strain SHM2 (second series), stronger effect = lower value 0.991 | locus YLR085C, strain ARP6, stronger effect = lower value 1.03 | locus YLR262C, strain YPT6, stronger effect = lower value 0.988 | locus YML094W, strain GIM5, stronger effect = lower value 0.983 | locus YMR219W, strain ESC1, stronger effect = lower value 0.999 | locus YMR263W, strain SAP30, stronger effect = lower value 1.02 | locus YNL153C, strain GIM3, stronger effect = lower value 1.02 | locus YNL298W, strain CLA4 (second series), stronger effect = lower value 1 | locus YNL322C, strain KRE1, stronger effect = lower value 1.01 | locus YNR030W, strain Alg12, stronger effect = lower value 0.994 | locus YPL055C, strain LGE1, stronger effect = lower value 0.973 | locus YPL241C, strain CIN2, stronger effect = lower value 0.991 | locus YPR135W, strain CTF4, stronger effect = lower value 1.05
